Laboratory results as given in PubChem BioAssay (NCI).
Compounds without any hit were thinned out: in the full panel of roughly 83,000, 20% have a hit.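 For each line, cells grew in 96-well plates with the test compound present at a single concentration for 48 hours.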 A number with no mark means an inactive call. Activity calls are given as the source filed them. How the source made its calls: active means growth percent below 10; inactive means the rest.

Test system: MDA-MB-468 breast
Test: NCI-60 one-dose screen, 48 h (100 = growth as untreated, 0 = no growth, -100 = all killed)
Conditions: 10 µM unless noted

Structure (SMILES) | growth
CCCCCCCC(=O)SCC/C=C/[C@@H]1CC(=O)NCc2cc(ccn2)C2=N[C@@](C)(CS2)C(=O)N[C@@H](C(C)C)C(=O)O1 | 12.2%
Cc1cc(C(=O)Nc2cc(Nc3ncccc3-c3ncnc4nc[nH]c34)ccc2F)cc(C(F)(F)F)c1 | 93.6%
O=C(Nc1ccc(C(=O)Nc2ccc(C3=NCCCN3)cc2)cc1)Nc1ccc(C2=NCCCN2)cc1 | 66.6%
COc1ccc(-c2nocc2-c2cccs2)cc1 | 97%
C=C1C(=O)O[C@H]2[C@H]1CC/C(COC(=O)/C=C\C(=O)NCc1ccc(Cn3c(=O)sn(CCCCC)c3=O)cc1)=C\CC[C@@]1(C)O[C@@H]21 | 47%
O=C(NCc1ccc(Cn2c(=O)sn(-c3ccccc3)c2=O)cc1)OCc1ccc2c(Br)cc(Br)c(O)c2n1 | -67.5% (active)
O=C1/C(=C/c2ccccc2)CN(CCC(=O)N2C/C(=C\c3ccccc3)C(=O)/C(=C/c3ccccc3)C2)C/C1=C\c1ccccc1 | 66.9%
COc1cc(C2C=C(C)N=C3SC=NN32)cc(OC)c1OC (configuration not stated) | 102%
COc1cccc(-c2cc(-c3cccc(NS(C)(=O)=O)c3)nc(N)c2C#N)c1O | 2.89% (active)
O=C1C(N2CCOCC2)=Cc2cccc3cccc1c23 | 72%
COc1cc(-c2c(C#N)c(N)n3c(nc4ccccc43)c2C#N)cc(Br)c1OC | 36.5%
COc1ccc(-c2ccc(NC(=O)Nc3ccc(Cl)c(C(F)(F)F)c3)c(C)n2)cc1 | 38.5%
